Measurements as given in PubChem BioAssay AID504636 (National Center for Advancing Translational Sciences (NCATS), 2011).
In all, about 1,100 compounds went through this assay and about 490 (45%) were called active. Not shown: some 33% with an inconclusive outcome. The call rests on the fitted dose curve. The set was probably picked from earlier hits. This excerpt belongs to a sample that is enriched for actives.
Further: nearly all actives have a fitted effect of over 60% in size.
Potency means the concentration at half of the fitted maximal effect.

These compounds were tested against ATP-dependent 6-phosphofructokinase (Trypanosoma brucei brucei) (UniProt O15648) (assay: Tb PFK orthogonal confirmatory assay using ATP depletion (Kinase-Glo Plus) as an alternative measure of Tb PFK activity: Hit Validation). Conditions: Tb PFK enzyme, Kinase-Glo Plus luminescence; series mostly up to 57.5 µM.
ATP-dependent 6-phosphofructokinase (Trypanosoma brucei brucei), sequence (O15648 whole entry, looked up): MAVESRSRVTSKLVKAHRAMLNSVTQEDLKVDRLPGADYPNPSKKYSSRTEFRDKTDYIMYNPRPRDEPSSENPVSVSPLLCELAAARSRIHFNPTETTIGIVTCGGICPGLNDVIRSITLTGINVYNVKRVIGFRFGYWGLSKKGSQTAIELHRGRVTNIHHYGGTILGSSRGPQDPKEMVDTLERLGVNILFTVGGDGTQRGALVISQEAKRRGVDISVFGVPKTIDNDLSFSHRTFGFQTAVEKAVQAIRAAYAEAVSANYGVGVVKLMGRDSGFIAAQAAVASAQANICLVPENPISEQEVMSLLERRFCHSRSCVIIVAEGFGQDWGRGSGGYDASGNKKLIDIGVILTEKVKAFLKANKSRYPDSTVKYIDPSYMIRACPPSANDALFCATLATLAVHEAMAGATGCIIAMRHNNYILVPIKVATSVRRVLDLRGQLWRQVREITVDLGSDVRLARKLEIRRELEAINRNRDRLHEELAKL
Description: Various species of the protozoan family Trypanosomatidae are responsible for a range of serious human diseases in tropical and subtropical areas of the world. […] Many of the disorders caused by trypanosomatids are fatal if left untreated, but most currently used drugs are inefficient and toxic.
Oxidative metabolism involving the mitochondrial tricarboxylic acid cycle and oxidative phosphorylation are repressed in these parasites, and recent RNA interference (RNAi) experiments have shown that even partial depletion of certain individual glycolytic enzymes can lead to the death of cultured parasites. One such glycolytic enzyme, phosphofructokinase (PFK), catalyzes the formation of fructose-1,6-bisphosphate (F1,6BP) and ADP from fructose-6-phosphate (F6P) and ATP, and in many metabolic circumstances makes an important contribution to the control of flux through the glycolytic pathway. As a specific glycolytic target, PFK is particularly attractive as it catalyzes the first irreversible step in glycolysis, and structural and kinetic studies have shown very substantial and essential differences from corresponding host enzymes, allowing for the discovery of parasite-selective inhibitors.
The primary qHTS data of T. brucei PFK and ADP-Glo confirmatory data are available in PubChem (AIDs: 485367 and 485368). A luminescent secondary assay was also performed that used luciferase-based nucleotide detection (Kinase-Glo Plus, Promega) similar to the qHTS, but which used ATP (rather than ADP) concentration as an alternate measure of T. brucei PFK activity. The assay measures substrate depletion (ATP) rather than product formation (ADP), coupled to an identical manner of luciferase-based signal detection. As such, compounds which truly act on T. brucei PFK produce a change in signal in the opposite direction of the primary qHTS assay, while compounds which affect the final luciferase reaction produce signal changes in identical directions. Compounds were screened as a concentration-titration series that ranged from 57uM to 0.7nM.
1. Verlinde, C.L., et al., Glycolysis as a target for the design of new anti-trypanosome drugs. Drug Resist Updat, 2001. 4(1): p. 50-65.
2. Albert, M.A., et al., Experimental and in silico analyses of glycolytic flux control in bloodstream form Trypanosoma brucei. J Biol Chem, 2005. 280(31): p. 28306-15.
3. […] J Mol Biol, 2009. 385(5): p. 1519-33.
NIH Molecular Libraries Probe Production Network [MLPCN]
NIH Chemical Genomics Center [NCGC]
PI Name: Dr. Malcolm Walkinshaw
Substrate buffer was dispensed into white, solid 1536-well plates at 3ul/well in 0.1M triethanolamine (TEA) buffer, pH 8.0, containing final concentrations of 5 mM MgCl2, 0.01% Tween20, 0.5 mM fructose-6-phosphate (F6P) and 0.1mM ATP. Then, 23nl of compounds or DMSO were delivered to each well using a pin tool. One ul T. brucei PFK (0.1M TEA, 0.01% Tween20, 0.1% bovine serum albumin (BSA) and 1.25nM PFK, final concentrations) was then dispensed, and plates were incubated at room temperature for 45 min. The luminescent detection reagent, Kinase-Glo Plus (Promega), was then added at 2ul/well and incubated for ten minutes at room temperature. The plates were measured on a ViewLux plate reader for luminescent signal using a clear filter with a one second exposure. The %Activity was determined from the corrected luminescence values. As no specific T. brucei PFK inhibitors have been identified in the literature, 1x (1.25nM) and 0x PFK enzyme controls (untreated) were included to normalize %Activity of identified inhibitors; 0x enzyme values corresponded to 100%Activity (full inhibition), while 1x PFK enzyme values were used to normalize 0% Activity (no inhibition). The Kinase-Glo Plus protocol varies from the primary screen in that it measures ATP, rather than ADP, concentration, and thus provides a measure of substrate depletion, rather than of product formation.
[…]
`COC(=O)c1[nH]c2ccccc2c1NC(=O)CN1CCCc2ccccc21` was tested, and the Potency was “inactive”.
In the case of `FC(F)(F)C1CCCN(c2nsc3ccccc23)C1` (stereo unspecified), the Potency is reported as 2.69 µM (active).
`Cc1c(C)c2ccc(OCC(=O)N3CCN(c4cccc(Cl)c4)CC3)cc2oc1=O` was tested, and the Potency was 4.78 µM (active).
`CC(C)(C)c1nnc(NC(=O)C2c3ccccc3Oc3ccccc32)s1` was tested, and the Potency was 19 µM (active).
In the case of `OC(CNCc1ccc(Cl)c(Cl)c1)c1ccccc1` (stereo unspecified), the Potency is reported as 21.3 µM (active).
With `O=[N+]([O-])c1c(NCCO)cc(Sc2nc3ccccc3s2)c2nonc12` the Potency was 0.601 µM (active).
For `CCn1nc(C(=O)NNS(=O)(=O)c2cc(/C=C/C(=O)O)cc(OC)c2OC)c2ccccc2c1=O`, the Potency was “inactive”.
In the case of `O=[N+]([O-])/C=C/c1ccc2c(ccn2Cc2ccccc2)c1`, the Potency is reported as 10.7 µM (active).
In the case of `O=c1[nH]c(=S)[nH]c2[nH]c(=S)[nH]c12`, the Potency is reported as 1.35 µM (active).
For `Cc1nn(Cc2ccc(Cl)c(Cl)c2)c(C)c1NC(=O)c1cc(C2CC2)on1`, the Potency was 5.36 µM (active).
With `Cc1nc(N)nc(SCc2ccc([N+](=O)[O-])cc2)c1N` the Potency was 10.7 µM (active).
In the case of `O=c1[nH]c2ccccc2n2c(-c3ccccc3)nnc12`, the Potency is reported as 6.01 µM (active).
With `Cn1sc(=O)c2cc(S(=O)(=O)NC3CC3)ccc21` the Potency was 7.57 µM (active).
With `C=C(C)C(=O)Nc1cccc(C2=NOC3(C2)C[C@H](C(N)=O)N(C(=O)C(c2ccccc2)c2ccccc2)C3)c1` (stereo partly specified) the Potency was 1.51 µM (active).
For `Nc1nc(SCc2ccc([N+](=O)[O-])cc2)c2ncn(C3OC(CO)C(O)C3O)c2n1` (stereo unspecified), the Potency was 23.9 µM (active).
With `O=c1ccnc(Nc2ccc(Cl)cc2)[nH]1` the Potency was 21.3 µM (active).
For `O=C(NCc1ccc(Cl)c(Cl)c1)c1cccnc1`, the Potency was 13.5 µM (active).
`O=C(CSc1nc(O)c(Cc2ccccc2)c(=O)[nH]1)Nc1nc2c(s1)CCCC2` was tested, and the Potency was 6.75 µM (active).
In the case of `Cn1nnnc1NCc1ccc(Cl)c(Cl)c1`, the Potency is reported as 10.7 µM (active).
In the case of `O=C1CSC(=S)N1/N=C/c1ccc(O)c([N+](=O)[O-])c1`, the Potency is reported as “inactive”.
In the case of `CCOc1cccc(/C=N/N2C(=O)CSC2=S)c1O`, the Potency is reported as 30.1 µM (active).
In the case of `OCCN1CCN(C(=S)c2ccc(-c3ccccc3)cc2)CC1`, the Potency is reported as 9.53 µM (active).
For `Cc1ccc(NC(=O)c2cc(-c3ccc(C)o3)nc3ccccc23)nc1`, the Potency was 6.75 µM (active).
With `C/C=C\C=C\C(=O)N1CC2(CC(c3cccc(NC(=O)/C(C)=C\C)c3)=NO2)C[C@H]1C(N)=O` (stereo partly specified) the Potency was 9.53 µM (active).
In the case of `CCc1ccc(NC(=O)C(=O)NNC(=O)c2cccs2)cc1`, the Potency is reported as “inactive”.
In the case of `Cc1cccc(-n2c(N)c(C(=O)N3CCN(C)CC3)sc2=S)c1`, the Potency is reported as 6.01 µM (active).
In the case of `O=C1CSC(=S)N1c1ccc(Cl)c(Cl)c1`, the Potency is reported as “inactive”.
`N#Cc1cccc(CSc2ncnc(N)n2)c1` was tested, and the Potency was 13.5 µM (active).
`COc1ccc(N/C=C(\C2OC(=O)c3ccccc32)[N+](=O)[O-])cc1` (stereo unspecified) was tested, and the Potency was “inactive”.
With `O=C(Cc1ccc([N+](=O)[O-])cc1)N/N=C/c1ccco1` the Potency was 19 µM (active).
`N/C(=N\OC(=O)Nc1ccc(Cl)c(Cl)c1)c1ncc(C(F)(F)F)cc1Cl` was tested, and the Potency was 26.9 µM (active).
In the case of `C=CC1=C(C(=O)O)N2C(=O)[C@@H](NC(=O)/C(=N\OCC(=O)O)c3csc(N)n3)[C@H]2SC1`, the Potency is reported as 2.69 µM (active).
With `Cn1ccc(=Nc2ccc(NC(=O)c3ccc(N=c4ccn(C)c5ccc([N+](=O)[O-])cc45)cc3)cc2)cc1` the Potency was “inactive”.
`COC(=O)CC(=O)N1CCN(c2ccc(Cl)c(Cl)c2)CC1` was tested, and the Potency was 23.9 µM (active).
For `Cc1ccc(C)c(-c2nnc(NC(=O)CS(=O)(=O)c3ccccc3)o2)c1`, the Potency was “inactive”.
`Cc1ccc(-c2nn(-c3ccccc3)cc2/C=C2\SC(=S)N(CCCCCC(=O)O)C2=O)o1` was tested, and the Potency was 9.53 µM (active).
